Only some compounds are listed: those with a hit (about 2.6% of all), similar ones and a draw of the others.
Cruzain inh Det: cruzain (T. cruzi) inhibition with detergent | purified cruzain, Z-FR-AMC fluorescence, 0.01% Triton | Potency, µM, hits mostly inhibitors | 200,000 tested, 0.43% active | AID 1478; also: nearly all actives have a fitted effect of over 40% in size
Target sequence (P25779 123-467 limits assumed): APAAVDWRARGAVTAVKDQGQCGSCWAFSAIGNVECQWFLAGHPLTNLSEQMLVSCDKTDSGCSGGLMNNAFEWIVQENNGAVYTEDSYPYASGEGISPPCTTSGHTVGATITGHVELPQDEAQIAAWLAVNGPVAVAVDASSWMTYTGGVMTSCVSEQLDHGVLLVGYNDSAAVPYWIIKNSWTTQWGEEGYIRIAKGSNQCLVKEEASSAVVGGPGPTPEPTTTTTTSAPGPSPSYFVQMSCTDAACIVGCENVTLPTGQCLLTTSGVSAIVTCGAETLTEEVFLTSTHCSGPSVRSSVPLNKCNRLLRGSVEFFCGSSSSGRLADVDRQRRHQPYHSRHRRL
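Sodium acetate buffer (100 mM, pH 5.5) containing 5 mM DTT and 0.01% Triton X-100 hosted 1.5 nM cruzain and test compound for 15 min at room temperature. Cleavage of 2 uM Z-FR-AMC was then tracked by fluorescence.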
Cruzain inh noDet: inhibitors of Trypanosoma cruzi cruzain without detergent. P25779. purified cruzain, Z-FR-AMC fluorescence, no detergent. Potency, µM, hits mostly inhibitors. 200,000 tested, 2.3% active. AID 1476; also: nearly all actives have a fitted effect of over 40% in size
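Purified cruzain at 1.5 nM, pre-incubated 15 min with compound at room temperature in 100 mM sodium acetate pH 5.5, 5 mM DTT, 0.00005% Triton X-100. Reaction started with 2 uM Z-FR-AMC; AMC fluorescence increase over 60 s gives rate.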
Of the large screens only hits and unclear results are named; the others gave an inactive call; ! = not active in a repeat. Calls follow the shape of the dose curve; as a rule, active = well fitted curve in the direction sought with a large enough effect; inconclusive = small, poorly fitted or top-dose-only effect, or another doubt; inactive = no such curve, though single readings can be large; an effect the other way counts as inactive or inconclusive.

COc1ccc2c(c1)C1=NN(/C(C)=C\C(C)=O)C(c3ccccc3)C1CC2 (configuration not stated)	Cruzain inh noDet 25µM
Cc1cc(C)cc(NC(=O)/C(C#N)=C/c2cn(CC(=O)NCc3ccco3)c3ccccc23)c1	Cruzain inh noDet 16µM
Cc1ccc(/C=C/C(=O)OCC(=O)Nc2ccccc2Sc2ccccc2)cc1	Cruzain inh noDet 12.6µM
Cn1c(=O)c2c(ncn2CN2CCN(Cn3cnc4c3c(=O)n(C)c(=O)n4C)CC2)n(C)c1=O	none
Cc1cccc(NC(=O)CCc2c(C)nc3c(c(C)nn3C(C)(C)C)c2C)c1C	Cruzain inh noDet inconclusive
O=C(Nc1ccc(Cl)cc1)c1ccc2c(c1)N(Cc1ccccc1)C(=O)c1ccccc1S2(=O)=O	Cruzain inh noDet inconclusive
COc1ccc(CC(=O)Nc2cccc(-c3csc(C)n3)c2)cc1	none
COc1cc(-c2cccs2)cc(=O)c2c(C)oc(C)c12	Cruzain inh noDet 20µM
COc1ccccc1OCCCSc1nc(-c2ccc(C(C)(C)C)cc2)nc2cc(=O)[nH]n12	none
Fc1ccc(-c2noc3ncnc(NCC4CCN(Cc5ccc(Cl)cc5)CC4)c23)cc1	none
Nc1cccc(C(=O)OCC(=O)c2ccccc2)c1	none
COc1cc(C)ccc1OCCOc1cc(C)ccc1Cl	Cruzain inh noDet 20µM
CC(C)=CCCC1=CC[C@H](C(=O)O)[C@H](C(=O)O)C1	none
Cc1ccc(NC(=O)CN2C(=O)/C(=C\c3cccs3)SC2=S)cc1	Cruzain inh noDet 5µM
Cc1c(Cl)cccc1N=c1c([N+](=O)[O-])nn(-c2ccccc2)n1O	Cruzain inh noDet 20µM
Cc1ccc(NC(=O)N2CCc3c(sc4c3CCCC4)C2c2ccccc2)cc1F (configuration not stated)	Cruzain inh noDet 7.94µM
O=C(Cc1sc(-c2ccccc2Cl)nc1-c1ccccc1)Nc1ccc(F)cc1	Cruzain inh noDet 16µM
Cc1ccc(C)c(NC(=O)c2cc(S(=O)(=O)N3CCN(c4cccc(Cl)c4)CC3)ccc2F)c1	Cruzain inh noDet 7.94µM
O=C(N/N=C/c1cccc([N+](=O)[O-])c1)c1cc2ccccc2o1	Cruzain inh noDet inconclusive
CCOc1ccccc1Nc1sc(C(=O)c2ccccc2)c(N)c1C(=O)Nc1ccccc1	Cruzain inh noDet inconclusive
O=C(O)CSc1nc2ccc(NC(=O)COc3ccc(Cl)cc3)cc2s1	none
CCOC(=S)NC(=O)c1sc2ccccc2c1Cl	none
Cc1ccc(NC(=O)Cn2cnc3sc(C(=O)NCCN(C)C)c(C)c3c2=O)cc1Cl	none
COc1ccc(C)cc1Nc1nc2c(S(=O)(=O)c3cccc(Cl)c3)nnn2c2ccsc12	none
CCc1ccc2c(c1)-c1ccccc1S(=O)(=O)N2CC(=O)N1CCCCC1	none
CC(=O)N1CCN(C(=S)c2ccc(N(C)C)cc2)CC1	none
CCOc1ccc(CCNC(=O)CSc2nnnn2-c2ccccc2Cl)cc1OCC	Cruzain inh noDet inconclusive
O=C(COc1ccc(/C=N/NC(=O)c2cc3ccccc3o2)cc1Cl)Nc1ccccc1	Cruzain inh Det 22.4µM, Cruzain inh noDet 20µM
CCc1cc(=O)oc2c(CN3CCCC3)c(O)c(Cl)cc12	Cruzain inh Det 28µM, Cruzain inh noDet inconclusive
COc1ccc(-n2c(C)nn(C)c2=O)cc1	none
COc1cc(-c2ccno2)ccc1S(=O)(=O)N1CCN(c2ccc(C(C)=O)cc2)CC1	none
CCOC(=O)c1[nH]c2c(c1Cc1ccccc1)C(=O)CC(c1ccc(OC)cc1)C2 (configuration not stated)	none
O=C(O)Cc1cccnc1	none
Cc1ccc(NC(=O)CC2S/C(=N/N=C/c3c[nH]c4ccccc34)NC2=O)cc1 (configuration not stated)	Cruzain inh noDet 20µM
Cc1cc(C)nc(NC(=NCCc2c[nH]c3ccccc23)NC(=O)c2ccco2)n1	Cruzain inh noDet inconclusive
COc1ccc(C)cc1NC(=O)CSc1ncc2c(n1)-c1ccc(Cl)cc1N(Cc1ccccc1)S2(=O)=O	Cruzain inh noDet 3.16µM
O=C(Cn1ccc2cc(S(=O)(=O)N3CCCCCC3)ccc21)NCc1ccccc1Cl	none
Cc1ccc(/C=C(\NC(=O)c2ccccc2)C(=O)OCc2ccccc2)cc1	Cruzain inh Det 7.94µM, Cruzain inh noDet inconclusive
Cc1cccc(C)c1OCC(=O)N=Nc1c(O)[nH]c2ccc(Br)cc12	none
C[C@@]12C[C@H](O)C3[C@H](CCC4=CC(=O)CC[C@]43C)[C@H]1CC[C@@H]2c1csc(N)n1 (some centres not stated)	none
Cc1c(Cl)cccc1NC(=O)c1cc(-c2cccs2)on1	Cruzain inh noDet inconclusive
Cc1nn(S(=O)(=O)c2ccc(C(C)(C)C)cc2)c(C)c1S(=O)(=O)N1CCC(C)CC1	none
O=C(CCn1c(=O)oc2ccccc21)Nc1nc2ccccc2s1	none
CSc1nnc(-c2ccco2)c(-c2ccco2)n1	Cruzain inh Det 14µM, Cruzain inh noDet 13µM
Cn1c(C(=O)NCc2ccc3c(c2)OCO3)cc2sccc21	none
CCc1ccc2[nH]c(=O)c(CN(Cc3ccc(OC)cc3)Cc3nnnn3CCOC)cc2c1	Cruzain inh noDet inconclusive
Cc1cc(NC(=O)c2ccc3c(c2)N(Cc2cccc(Cl)c2)C(=O)c2ccccc2S3(=O)=O)ccc1Br	Cruzain inh noDet 3.16µM
CCc1ccc(C(=O)COC(=O)c2cccc(N3C(=O)c4c(C)nc5ccccc5c4C3=O)c2)cc1	Cruzain inh noDet 6.31µM
O=C(N/N=C/c1cc(Br)ccc1O)c1ccccc1Cl	none
CN1CCN(c2ncc3nc(-c4cc(F)cc(F)c4)c(=O)n(C4CC4)c3n2)CC1	Cruzain inh noDet inconclusive
COc1ccc(C(=O)c2sc(Nc3ccccc3)c(C(=O)Nc3ccc(OC)c(OC)c3)c2N)cc1	none
CC(C)C(=O)NC(c1ccco1)c1ccc2cccnc2c1O (configuration not stated)	none
Cc1ccccc1NC(=O)Cn1nnc(C(=O)NCc2ccco2)c1N	none
COCCNC(=O)c1ccc2c(c1)NC(=O)C(CS(=O)(=O)Cc1ccc(F)cc1Cl)N2 (configuration not stated)	none
CCc1cccc(NC(=O)CCN2C(=O)c3ccccc3Sc3ncccc32)c1	none
O=C(Nc1ccc(F)c(Cl)c1)Nc1c[nH]c(=O)[nH]c1=O	none
CCCN(c1ccccc1CC)S(=O)(=O)c1ccc2c(c1)CC(C)N2C(=O)C1CC1 (configuration not stated)	none
O=Cc1cccc(Br)c1	none
CCc1ccccc1NC(=O)c1ccc2c(c1)N(Cc1cccc(Cl)c1)C(=O)c1ccccc1S2(=O)=O	Cruzain inh noDet 16µM
CC(=O)Nc1sc(NC(=O)c2ccccc2)nc1-c1cccs1	none
O=C(CNC(=O)/C(=C\c1ccc(Br)cc1)NC(=O)c1ccccc1)OCc1ccccc1	Cruzain inh Det 10µM, Cruzain inh noDet inconclusive
Cc1ccc(C(=O)O)cc1NC1(c2ccccc2)C(=O)c2ccccc2C1=O	none
CCOC(=O)c1c(NC(=O)CC2SC(N)=NC2=O)sc2c1CCC(C)C2 (configuration not stated)	Cruzain inh noDet inconclusive
COc1cccc(/C=C2/SC(=S)N(CC(=O)Nc3nnc(C)s3)C2=O)c1	none
O=c1c2sc3ccccc3c2n(Cc2cccc(Cl)c2)c(=O)n1Cc1ccccc1	Cruzain inh noDet inconclusive
Cc1ccc(S(=O)(=O)Nc2ccc3c(c2)c2c(n3S(=O)(=O)c3ccc(C)cc3)CCCC2=O)cc1	Cruzain inh noDet 7.9µM

Assay outcomes from PubChem.
